Assay results published in PubChem BioAssay (Tox21).
Inconclusive results are not listed. Active and inactive are the calls of the source. Unless noted, calls follow the shape of the dose curve; as a rule, active = well fitted curve in the direction sought with a large enough effect in the repeat runs; inconclusive = weak or mixed curves; inactive = no such curve, though single readings can be large; an effect the other way counts as inactive or inconclusive.

Experiments:
[1] = qHTS assay to test for compound auto fluorescence at 535 nm (green) in HEK293 cells (AID 720680)
[2] = qHTS assay to test for compound auto fluorescence at 460 nm (blue) in HEK293 cell free culture (AID 720681)
Method in brief: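 Test compounds were pinned into cell-free culture medium (DMEM with 10% FBS) and fluorescence was read directly at Ex/Em 405/460 nm. Signals were expressed as fluorescence equivalents of triamterene, with DMSO vehicle as control.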

[3] = qHTS assay to test for compound auto fluorescence at 535 nm (green) in HEK293 cell free culture (AID 720682)
Method in brief: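 Each library compound, or DMSO control, is added by pintool to medium alone, comprising DMEM and 10% FBS. Emission at 535 nm following 485 nm excitation is quantified against fluorescein.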

[4] = qHTS assay to test for compound auto fluorescence at 590 nm (red) in HEK293 cell free culture (AID 720683)
Method in brief: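 Tox21 10K library compounds were pinned into cell-free DMEM with 10% FBS and fluorescence was read at excitation 540 nm. Activity is expressed as Rose Bengal sodium equivalency.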

[5] = qHTS assay to test for compound auto fluorescence at 590 nm (red) in HepG2 cell free culture (AID 720684)
Method in brief: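 Readout: intrinsic compound fluorescence at 590 nm emission after 540 nm excitation, scaled to Rose Bengal sodium. Matrix was cell-free MEM with 10% FBS; DMSO vehicle wells served as control.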

[6] = qHTS assay to test for compound auto fluorescence at 460 nm (blue) in HepG2 cell free culture (AID 720685)
Method in brief: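 Cell-free plates of MEM plus 10% FBS received 23 nL compound or DMSO vehicle; blue-channel (405/460 nm) intensity scored against triamterene as reference fluorophore.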

[7] = qHTS assay to test for compound auto fluorescence at 535 nm (green) in HepG2 cell free culture (AID 720686)
[8] = qHTS assay to test for compound auto fluorescence at 460 nm (blue) in HepG2 cells (AID 720687)
Method in brief: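 Cells (2,000/well in MEM with 10% FBS) attached overnight at 37 C, then were exposed to compound or DMSO for 1 hr at 37 C, 5% CO2. Fluorescence read at Ex/Em 405/460 nm, expressed as triamterene-equivalent signal.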

[9] = biological target: Glucocorticoid receptor (Homo sapiens) (UniProt P04150); assay: qHTS assay to identify small molecule agonists of the glucocorticoid receptor (GR) signaling pathway (AID 720691; active = well fitted activation curve with a large enough effect in the signal ratio in the repeat runs, not every such curve was filed as active; the % refers to the signal ratio)
Chain of Glucocorticoid receptor (Homo sapiens) (P04150 whole entry, looked up): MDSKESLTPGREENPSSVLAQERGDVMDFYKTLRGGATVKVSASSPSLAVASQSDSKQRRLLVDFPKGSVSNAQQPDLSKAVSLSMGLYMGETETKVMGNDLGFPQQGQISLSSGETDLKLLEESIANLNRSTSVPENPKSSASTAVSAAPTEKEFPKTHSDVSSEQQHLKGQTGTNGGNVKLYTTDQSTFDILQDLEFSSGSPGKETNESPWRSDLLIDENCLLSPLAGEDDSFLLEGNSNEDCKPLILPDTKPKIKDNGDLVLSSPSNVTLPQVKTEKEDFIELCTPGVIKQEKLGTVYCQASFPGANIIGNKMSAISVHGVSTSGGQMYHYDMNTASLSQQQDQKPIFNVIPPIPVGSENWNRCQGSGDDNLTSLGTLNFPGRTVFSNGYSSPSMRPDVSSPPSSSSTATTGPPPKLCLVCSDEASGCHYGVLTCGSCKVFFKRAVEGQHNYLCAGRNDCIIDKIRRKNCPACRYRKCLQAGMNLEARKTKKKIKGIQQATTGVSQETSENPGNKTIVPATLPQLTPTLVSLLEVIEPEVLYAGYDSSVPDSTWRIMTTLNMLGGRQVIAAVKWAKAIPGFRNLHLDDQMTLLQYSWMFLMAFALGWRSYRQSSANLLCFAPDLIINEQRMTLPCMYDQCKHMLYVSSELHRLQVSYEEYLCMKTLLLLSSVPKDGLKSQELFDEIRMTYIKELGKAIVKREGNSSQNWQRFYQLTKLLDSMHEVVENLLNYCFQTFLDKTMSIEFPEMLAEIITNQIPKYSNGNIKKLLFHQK
Method in brief: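 Steps: seed GR-bla HeLa cells, incubate 4 h at 37 C/5% CO2; pin-transfer DMSO-dissolved compounds; incubate 18 h at 37 C; add LiveBLAzer B/G FRET substrate; after 2 h at room temperature, measure fluorescence.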

[10] = biological target: Glucocorticoid receptor (Homo sapiens) (UniProt P04150); assay: qHTS assay to identify small molecule antagonists of the glucocorticoid receptor (GR) signaling pathway (AID 720692; active = well fitted inhibition curve with a large enough effect in the signal ratio in the repeat runs, not every such curve was filed as active; the % refers to the signal ratio)
Method in brief: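 Antagonism was scored as loss of dexamethasone-driven (5 nM final) reporter signal in HeLa cells bearing a glucocorticoid response element–beta-lactamase construct, after 18 h compound exposure at 37 C and 2 h FRET substrate loading.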

[11] = qHTS assay to identify small molecule antagonists of the glucocorticoid receptor (GR) signaling pathway - cell viability counter screen (AID 720693); also: nearly all actives have a fitted effect of over 55% in size
[12] = qHTS assay for identifying genotoxic compounds that show differential cytotoxicity against isogenic chicken DT40 cell lines with known DNA damage response pathways - wild type cell line (AID 743012); also: nearly all actives have a fitted effect of over 60% in size
Method in brief: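 Cytotoxicity in repair-proficient parental chicken DT40 cells serves as the comparator for Rad54/Ku70- and Rev3-deficient lines. Cells were exposed to compounds for 40 h at 37 C/5% CO2, and ATP-based luminescence (CellTiter-Glo) measured viability.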

[13] = qHTS assay for identifying genotoxic compounds that show differential cytotoxicity against isogenic chicken DT40 cell lines with known DNA damage response pathways - Rev3 mutant cell line (AID 743014); also: nearly all actives have a fitted effect of over 55% in size
[14] = qHTS assay for identifying genotoxic compounds that show differential cytotoxicity against isogenic chicken DT40 cell lines with known DNA damage response pathways - Rad54/Ku70 mutant cell line (AID 743015); also: nearly all actives have a fitted effect of over 60% in size
[15] = qHTS assay to identify small molecule antagonists of the androgen receptor (AR) signaling pathway - cell viability counter screen (AID 743033; also: nearly all actives have a fitted effect of over 45% in size)
[16] = biological target: Androgen receptor (Homo sapiens) (UniProt P10275); assay: qHTS assay to identify small molecule antagonists of the androgen receptor (AR) signaling pathway (AID 743035; active = well fitted inhibition curve with a large enough effect in the signal ratio in the repeat runs, not every such curve was filed as active; the % refers to the signal ratio)
Chain of Androgen receptor (Homo sapiens) (P10275 whole entry, looked up): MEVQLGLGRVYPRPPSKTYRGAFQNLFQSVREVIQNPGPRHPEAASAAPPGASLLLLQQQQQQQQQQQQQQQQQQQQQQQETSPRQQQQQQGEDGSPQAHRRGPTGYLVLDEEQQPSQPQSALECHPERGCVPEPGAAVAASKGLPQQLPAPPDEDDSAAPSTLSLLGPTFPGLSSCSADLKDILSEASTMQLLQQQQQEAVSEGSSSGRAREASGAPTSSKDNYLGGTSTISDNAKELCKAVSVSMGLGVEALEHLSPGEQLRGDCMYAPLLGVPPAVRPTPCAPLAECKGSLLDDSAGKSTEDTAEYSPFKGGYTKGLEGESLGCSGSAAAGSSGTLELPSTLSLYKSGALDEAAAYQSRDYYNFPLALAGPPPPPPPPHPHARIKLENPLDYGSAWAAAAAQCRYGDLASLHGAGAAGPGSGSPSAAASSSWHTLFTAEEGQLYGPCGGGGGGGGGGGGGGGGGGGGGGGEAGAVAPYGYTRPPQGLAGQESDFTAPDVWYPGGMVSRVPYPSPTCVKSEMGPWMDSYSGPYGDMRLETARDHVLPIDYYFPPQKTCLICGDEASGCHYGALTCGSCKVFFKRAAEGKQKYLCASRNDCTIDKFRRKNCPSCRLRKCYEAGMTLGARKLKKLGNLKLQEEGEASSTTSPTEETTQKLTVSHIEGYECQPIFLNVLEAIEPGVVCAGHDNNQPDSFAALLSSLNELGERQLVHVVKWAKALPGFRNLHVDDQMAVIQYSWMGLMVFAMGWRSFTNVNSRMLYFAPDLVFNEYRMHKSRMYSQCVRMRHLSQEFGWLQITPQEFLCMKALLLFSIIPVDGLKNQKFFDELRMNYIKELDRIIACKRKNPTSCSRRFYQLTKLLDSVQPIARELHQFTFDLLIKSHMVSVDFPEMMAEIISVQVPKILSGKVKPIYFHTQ
Method in brief: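 Steps: seed AR-UAS-bla GripTite HEK293 cells, incubate 4 h at 37C; pin in test compound, then add agonist R1881; incubate 16 h at 37C; add LiveBLAzer B/G FRET substrate, 2 h at room temperature; read fluorescence.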

[17] = biological target: Androgen receptor (Homo sapiens) (UniProt P10275); assay: qHTS assay to identify small molecule agonists of the androgen receptor (AR) signaling pathway (AID 743036; active = well fitted activation curve with a large enough effect in the signal ratio in the repeat runs, with a control signal flat, not every such curve was filed as active; the % refers to the signal ratio)
Method in brief: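 Following a 4 h settling period, AR-UAS-bla HEK293 cells were dosed with compounds for 16 h at 37C. A 2 h room-temperature incubation with LiveBLAzer B/G FRET substrate preceded the fluorescence measurement.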

[18] = biological target: Androgen receptor (Homo sapiens) (UniProt P10275); assay: qHTS assay to identify small molecule agonists of the androgen receptor (AR) signaling pathway using the MDA cell line (AID 743040; also: nearly all actives have a fitted effect of over 20% in size)
Method in brief: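 Agonist activity is measured as luciferase luminescence in human MDA-kb2 cells whose MMTV reporter responds to both AR and GR. Compounds in DMSO incubate 16 h at 37C, 0% CO2, and ONE-Glo is read after 30 min.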

[19] = qHTS assay to identify small molecule antagonists of the androgen receptor (AR) signaling pathway using the MDA cell line - cell viability counter screen (AID 743041; also: nearly all actives have a fitted effect of over 45% in size)
Method in brief: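 qHTS viability read-out; MDA-kb2 AR-luc; R1881-stimulated; 16 h exposure at 37C, 0% CO2; CellTiter-Fluor, 30 min; fluorescence intensity.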

[20] = qHTS assay to identify small molecule antagonists of the thyroid receptor (TR) signaling pathway - cell viability counter screen (AID 743064); also: nearly all actives have a fitted effect of over 50% in size
Method in brief: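 CellTiter-Fluor readout, 30 min at 37 °C/5% CO2, following 23.5 h incubation of GH3.TRE-Luc cells with test compound and 1 nM T3 (final).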

Measured: Potency

Cc1cnc[nH]1
inactive: all assays above

CCNc1nc(NC(C)C)nc(OC)n1
not listed: [16] | [17] | [18]
inactive: all other assays above

O=[N+]([O-])c1ccc(CBr)cc1
not listed: [16] | [17] | [18]
inactive: all other assays above

COc1cc(OC)nc(Sc2cccc(Cl)c2C(=O)O)n1
not listed: [16] | [17] | [18]
inactive: all other assays above

CNC(=O)O/N=C(\C)SC
not listed: [16] | [17] | [18] | [20]
inactive: all other assays above

COP(N)(=S)Oc1ccccc1C(=O)OC(C)C (stereo not given)
not listed: [20]
inactive: all other assays above

CCOP(=O)(N=C1SCCS1)OCC
not listed: [16] | [17] | [18] | [20]
inactive: all other assays above

CNC(=O)Oc1ccccc1C1OCCO1
not listed: [16] | [17]
inactive: all other assays above
